Experimental data published in ChEMBL document CHEMBL2218924, “A broad activity screen in support of a chemogenomic map for kinase signalling research and drug discovery” (Biochem J, 2013).

How the values were obtained:
[1] = target: Serine/threonine-protein kinase PAK 4 (Homo sapiens) (UniProt O96013); conditions: at 1 µM
[2] = target: Serine/threonine-protein kinase PAK 4 (Homo sapiens) (UniProt O96013); conditions: at 10 µM
[3] = target: Serine/threonine-protein kinase PAK 5 (Homo sapiens) (UniProt Q9P286); conditions: at 1 µM
[4] = target: Serine/threonine-protein kinase PAK 5 (Homo sapiens) (UniProt Q9P286); conditions: at 10 µM
[5] = target: Serine/threonine-protein kinase PAK 6 (Homo sapiens) (UniProt Q9NQU5); conditions: at 1 µM
[6] = target: Serine/threonine-protein kinase PAK 6 (Homo sapiens) (UniProt Q9NQU5); conditions: at 10 µM
[7] = target: PAS domain-containing serine/threonine-protein kinase (Homo sapiens) (UniProt Q96RG2); conditions: at 10 µM
[8] = target: Activated CDC42 kinase 1 (Homo sapiens) (UniProt Q07912); conditions: at 1 µM
[9] = target: Activated CDC42 kinase 1 (Homo sapiens) (UniProt Q07912); conditions: at 10 µM
[10] = target: ALK tyrosine kinase receptor (Homo sapiens) (UniProt Q9UM73); conditions: at 1 µM
Sequence of ALK tyrosine kinase receptor (Homo sapiens) (Q9UM73 19-1620 limits assumed): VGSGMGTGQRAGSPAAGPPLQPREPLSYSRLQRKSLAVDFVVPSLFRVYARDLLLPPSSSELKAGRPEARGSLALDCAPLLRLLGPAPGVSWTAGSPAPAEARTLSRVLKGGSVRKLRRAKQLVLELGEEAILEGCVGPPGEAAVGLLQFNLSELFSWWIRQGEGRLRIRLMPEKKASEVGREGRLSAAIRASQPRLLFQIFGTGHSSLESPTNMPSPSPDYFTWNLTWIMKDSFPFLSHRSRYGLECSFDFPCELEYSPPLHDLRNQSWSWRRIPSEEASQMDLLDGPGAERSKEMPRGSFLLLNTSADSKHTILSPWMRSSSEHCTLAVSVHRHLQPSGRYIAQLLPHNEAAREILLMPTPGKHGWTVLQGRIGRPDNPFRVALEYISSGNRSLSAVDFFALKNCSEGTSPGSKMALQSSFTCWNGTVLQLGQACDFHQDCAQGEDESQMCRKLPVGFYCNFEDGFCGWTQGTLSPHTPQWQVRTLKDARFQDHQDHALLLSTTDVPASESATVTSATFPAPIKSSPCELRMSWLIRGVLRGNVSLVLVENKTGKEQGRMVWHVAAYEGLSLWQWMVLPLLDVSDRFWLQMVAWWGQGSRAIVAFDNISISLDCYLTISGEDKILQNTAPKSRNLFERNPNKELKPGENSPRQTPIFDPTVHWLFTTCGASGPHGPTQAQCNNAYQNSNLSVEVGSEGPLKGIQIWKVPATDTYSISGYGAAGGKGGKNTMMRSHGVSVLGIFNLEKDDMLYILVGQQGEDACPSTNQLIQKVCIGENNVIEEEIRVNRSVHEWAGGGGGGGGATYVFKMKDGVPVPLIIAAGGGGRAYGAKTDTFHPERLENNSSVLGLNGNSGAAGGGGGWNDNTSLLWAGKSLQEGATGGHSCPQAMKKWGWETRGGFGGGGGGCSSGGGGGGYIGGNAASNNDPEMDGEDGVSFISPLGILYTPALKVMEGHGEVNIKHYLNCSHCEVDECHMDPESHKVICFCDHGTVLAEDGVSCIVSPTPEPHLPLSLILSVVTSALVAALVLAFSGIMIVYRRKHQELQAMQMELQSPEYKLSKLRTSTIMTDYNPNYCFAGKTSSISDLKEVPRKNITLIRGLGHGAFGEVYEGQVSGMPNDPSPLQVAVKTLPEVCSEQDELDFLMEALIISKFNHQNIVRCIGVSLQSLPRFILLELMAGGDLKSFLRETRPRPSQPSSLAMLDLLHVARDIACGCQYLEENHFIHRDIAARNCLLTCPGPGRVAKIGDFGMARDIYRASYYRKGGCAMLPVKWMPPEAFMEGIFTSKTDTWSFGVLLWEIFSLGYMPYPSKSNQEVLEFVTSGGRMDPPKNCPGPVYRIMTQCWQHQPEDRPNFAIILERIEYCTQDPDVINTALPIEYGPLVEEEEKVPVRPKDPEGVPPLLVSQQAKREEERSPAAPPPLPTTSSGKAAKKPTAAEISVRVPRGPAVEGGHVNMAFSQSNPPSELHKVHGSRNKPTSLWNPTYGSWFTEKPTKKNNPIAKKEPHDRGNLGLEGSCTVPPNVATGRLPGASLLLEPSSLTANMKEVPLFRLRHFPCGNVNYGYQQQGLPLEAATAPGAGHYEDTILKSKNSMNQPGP

Sequence of PAS domain-containing serine/threonine-protein kinase (Homo sapiens) (Q96RG2 whole entry, the tested form may be a part): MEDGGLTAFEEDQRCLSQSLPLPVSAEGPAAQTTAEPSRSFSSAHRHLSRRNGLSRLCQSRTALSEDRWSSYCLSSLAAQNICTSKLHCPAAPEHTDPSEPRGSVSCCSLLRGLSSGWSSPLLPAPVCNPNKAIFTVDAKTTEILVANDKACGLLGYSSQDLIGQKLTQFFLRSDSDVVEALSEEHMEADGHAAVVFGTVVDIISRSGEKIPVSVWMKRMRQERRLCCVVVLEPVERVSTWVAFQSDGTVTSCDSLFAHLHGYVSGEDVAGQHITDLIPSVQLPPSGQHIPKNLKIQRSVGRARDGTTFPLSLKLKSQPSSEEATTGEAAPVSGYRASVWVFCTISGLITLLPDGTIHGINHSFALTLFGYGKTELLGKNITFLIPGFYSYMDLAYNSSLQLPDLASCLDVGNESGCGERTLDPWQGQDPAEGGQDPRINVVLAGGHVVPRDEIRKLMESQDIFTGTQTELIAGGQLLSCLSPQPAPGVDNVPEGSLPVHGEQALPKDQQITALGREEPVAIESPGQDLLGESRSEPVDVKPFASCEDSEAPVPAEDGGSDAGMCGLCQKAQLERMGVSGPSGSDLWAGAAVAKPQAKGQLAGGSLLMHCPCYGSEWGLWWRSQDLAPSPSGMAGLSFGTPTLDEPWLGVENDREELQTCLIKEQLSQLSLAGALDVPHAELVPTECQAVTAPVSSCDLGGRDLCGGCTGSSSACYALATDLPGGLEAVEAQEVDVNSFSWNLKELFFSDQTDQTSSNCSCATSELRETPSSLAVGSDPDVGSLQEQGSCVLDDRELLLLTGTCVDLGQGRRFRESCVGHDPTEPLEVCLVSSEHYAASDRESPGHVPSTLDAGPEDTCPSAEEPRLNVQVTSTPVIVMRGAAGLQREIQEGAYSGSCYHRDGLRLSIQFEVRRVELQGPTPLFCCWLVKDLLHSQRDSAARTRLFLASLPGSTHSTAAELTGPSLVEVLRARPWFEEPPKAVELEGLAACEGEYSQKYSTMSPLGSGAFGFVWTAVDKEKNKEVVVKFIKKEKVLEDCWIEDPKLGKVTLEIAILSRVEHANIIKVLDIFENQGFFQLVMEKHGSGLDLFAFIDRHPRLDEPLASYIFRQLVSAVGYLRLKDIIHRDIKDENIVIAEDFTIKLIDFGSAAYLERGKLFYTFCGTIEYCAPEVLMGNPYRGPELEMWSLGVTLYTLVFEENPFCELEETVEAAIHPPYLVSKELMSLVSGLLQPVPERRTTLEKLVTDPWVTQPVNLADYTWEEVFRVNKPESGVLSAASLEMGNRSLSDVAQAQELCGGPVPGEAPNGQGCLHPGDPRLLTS
Sequence of Serine/threonine-protein kinase PAK 5 (Homo sapiens) (Q9P286 whole entry, looked up): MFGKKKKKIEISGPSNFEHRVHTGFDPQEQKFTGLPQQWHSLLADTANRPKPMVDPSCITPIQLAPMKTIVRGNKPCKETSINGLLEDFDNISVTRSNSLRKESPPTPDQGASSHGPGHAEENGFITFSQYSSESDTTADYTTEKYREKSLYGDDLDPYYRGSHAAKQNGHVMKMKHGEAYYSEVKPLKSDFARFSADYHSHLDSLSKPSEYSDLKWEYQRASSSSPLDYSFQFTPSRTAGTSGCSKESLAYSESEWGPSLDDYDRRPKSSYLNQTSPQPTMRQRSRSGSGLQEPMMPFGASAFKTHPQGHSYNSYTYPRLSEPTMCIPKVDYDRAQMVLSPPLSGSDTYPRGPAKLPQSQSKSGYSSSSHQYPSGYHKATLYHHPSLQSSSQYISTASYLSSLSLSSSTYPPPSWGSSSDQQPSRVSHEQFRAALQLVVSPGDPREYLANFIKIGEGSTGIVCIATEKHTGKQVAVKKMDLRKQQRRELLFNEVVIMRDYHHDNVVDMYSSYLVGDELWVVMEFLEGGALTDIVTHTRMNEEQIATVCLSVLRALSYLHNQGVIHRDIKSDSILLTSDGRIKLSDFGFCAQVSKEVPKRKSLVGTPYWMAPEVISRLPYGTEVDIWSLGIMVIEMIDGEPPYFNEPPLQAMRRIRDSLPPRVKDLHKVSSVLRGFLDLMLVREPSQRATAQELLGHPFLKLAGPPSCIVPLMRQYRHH
Sequence of Activated CDC42 kinase 1 (Homo sapiens) (Q07912 whole entry, looked up): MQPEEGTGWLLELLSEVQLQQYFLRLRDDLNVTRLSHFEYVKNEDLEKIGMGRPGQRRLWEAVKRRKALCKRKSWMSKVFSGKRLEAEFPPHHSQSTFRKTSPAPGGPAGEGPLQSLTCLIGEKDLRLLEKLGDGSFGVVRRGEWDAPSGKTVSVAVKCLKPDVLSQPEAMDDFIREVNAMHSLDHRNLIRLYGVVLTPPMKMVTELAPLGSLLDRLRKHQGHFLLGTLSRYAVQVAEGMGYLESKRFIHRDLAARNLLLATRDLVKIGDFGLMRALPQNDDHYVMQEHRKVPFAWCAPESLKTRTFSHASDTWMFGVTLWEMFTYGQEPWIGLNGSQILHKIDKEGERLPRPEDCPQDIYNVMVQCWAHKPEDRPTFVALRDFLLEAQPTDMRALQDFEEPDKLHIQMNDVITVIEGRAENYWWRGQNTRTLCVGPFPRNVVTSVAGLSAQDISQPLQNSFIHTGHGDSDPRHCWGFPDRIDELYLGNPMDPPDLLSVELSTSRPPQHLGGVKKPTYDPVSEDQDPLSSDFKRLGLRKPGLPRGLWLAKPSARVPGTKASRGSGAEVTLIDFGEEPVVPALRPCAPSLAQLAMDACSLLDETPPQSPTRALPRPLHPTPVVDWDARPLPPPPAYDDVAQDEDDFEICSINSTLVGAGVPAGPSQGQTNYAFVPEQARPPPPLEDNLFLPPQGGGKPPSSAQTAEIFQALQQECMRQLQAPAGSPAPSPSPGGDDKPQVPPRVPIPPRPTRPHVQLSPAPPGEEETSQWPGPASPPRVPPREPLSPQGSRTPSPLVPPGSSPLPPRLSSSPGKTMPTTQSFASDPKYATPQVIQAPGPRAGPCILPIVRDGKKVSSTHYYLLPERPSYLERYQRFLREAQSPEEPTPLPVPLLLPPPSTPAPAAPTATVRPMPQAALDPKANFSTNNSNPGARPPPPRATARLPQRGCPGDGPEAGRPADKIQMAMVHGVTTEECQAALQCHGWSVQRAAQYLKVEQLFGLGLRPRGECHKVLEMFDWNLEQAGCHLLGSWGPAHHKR

Structure (SMILES) | residual activity [1] [%] | residual activity [2] [%] | residual activity [3] [%] | residual activity [4] [%] | residual activity [5] [%] | residual activity [6] [%] | residual activity [7] [%] | residual activity [8] [%] | residual activity [9] [%] | residual activity [10] [%]
O=C1NC(=O)/C(=C/c2ccc3c(c2)OC(F)(F)O3)S1 | 102 | 95 | 80 | 70 | 81 | 78 | 37 | 96 | 70 | 69
CO[C@H]1[C@@H](OC)C[C@H](C)[C@@H](OC)C2=CC(=O)C=C(NC(=O)/C(C)=C/C=C/[C@H](OC)[C@@H](OC(N)=O)/C(C)=C/[C@@H]1C)C2=O | 106 | 92 | 92 | 64 | 99 | 84 | 59 | 92 | 72 | 71
CC#CC(=O)Nc1cc2c(Nc3ccc(F)c(Cl)c3)ncnc2cn1 | 99 | 91 | 104 | 107 | 102 | 96 | 99 | 86 | 71 | 81
O=C1Nc2cc(Br)ccc2/C1=C1/Nc2ccccc2/C1=N\O | 30 | 25 | 39 | 55 | 51 | 21 | 115 | 14 | 2 | 35
Nc1cccc(-c2cc3c(Oc4cccc(O)c4)ncnc3[nH]2)c1 | 63 | 19 | 87 | 31 | 86 | 48 | 101 | 10 | -1 | 42
O=c1cc(-c2cccc3c2Sc2ccccc2S3)oc(N2CCOCC2)c1 | 106 | 96 | 108 | 91 | 89 | 72 | 80 | 89 | 84 | 97
Cc1ccc(NC2=CC(=O)c3sc(C)nc3C2=O)cc1 | 98 | 93 | 121 | 94 | 102 | 80 | 82 | 80 | 71 | 86
CC(=O)O/N=C1\C(=C2\C(=O)Nc3cc(Br)ccc32)Nc2ccccc21 | 100 | 67 | 88 | 63 | 89 | 67 | 108 | 48 | 15 | 58
Oc1c2ccccc2c2c3c(cccc13)N=N2 | 88 | 45 | 99 | 64 | 91 | 49 | 81 | 50 | 12 | 61
Cn1cc(/C=C2\C(=O)Nc3ccc(S(N)(=O)=O)cc32)c2ccccc21 | 28 | 7 | 41 | 26 | 46 | 22 | 71 | 60 | 36 | 56
CNc1cc2c(Nc3cccc(Br)c3)ncnc2cn1 | 88 | 65 | 97 | 104 | 101 | 89 | 57 | 46 | 11 | 78
O=C1NC(=O)c2c1c1c3ccccc3[nH]c1c1[nH]c3cc(Br)ccc3c21 | 94 | 92 | 101 | 85 | 77 | 58 | 96 | 64 | 61 | 91
Cc1nc2cc3nc(-c4cccs4)cnc3cc2n1C | 95 | 101 | 106 | 105 | 111 | 102 | 86 | 107 | 74 | 93
COc1ccc(S(=O)(=O)N(CCO)c2ccccc2CN(C)C/C=C/c2ccc(Cl)cc2)cc1 | 94 | 93 | 100 | 77 | 105 | 64 | 87 | 68 | 60 | 68
Ic1cccc(CSc2nnc(-c3ccncc3)o2)c1 | 91 | 84 | 91 | 72 | 89 | 73 | 106 | 75 | 60 | 73
O=C(Nc1cccc(Nc2nccc(Nc3cccc(C(F)(F)F)c3)n2)c1)C1CC1 | 80 | 34 | 97 | 107 | 90 | 52 | 47 | 25 | 5 | 69
COc1cc2ncnc(Nc3ccc(NC(=O)c4ccccc4)cc3)c2cc1OC | 101 | 103 | 89 | 68 | 108 | 92 | 67 | 13 | 1 | 107

Structure (SMILES) | residual activity [1] [%] | residual activity [2] [%] | residual activity [3] [%] | residual activity [4] [%] | residual activity [5] [%] | residual activity [6] [%] | residual activity [7] [%] | residual activity [8] [%] | residual activity [9] [%] | residual activity [10] [%]
CC(C)n1cnc2/c(=N/c3cccc(Cl)c3)nc(NCCO)[nH]c21 | 62 | 15 | 80 | 33 | 43 | 25 | 114 | 14 | 5 | 81
Cc1cc(Nc2nc(-c3ccccc3)nc3ccccc23)n[nH]1 | 9 | 2 | 21 | 3 | 47 | 7 | 121 | 13 | 0 | 70
N#C/C(=C(\N)Sc1ccc(N)cc1)c1ccccc1C(F)(F)F | 101 | 94 | 90 | 89 | 96 | 96 | 105 | 50 | 43 | 65
CO[C@@H]1[C@H](N(C)C(=O)c2ccccc2)C[C@H]2O[C@]1(C)n1c3ccccc3c3c4c(c5c6ccccc6n2c5c31)C(=O)NC4 | 64 | 43 | 52 | 48 | 49 | 26 | 0 | 11 | -1 | 32
Oc1ccc(-c2nc(-c3ccc(F)cc3)c(-c3ccncc3)[nH]2)cc1 | 107 | 96 | 99 | 85 | 88 | 84 | 34 | 81 | 27 | 83
Cc1cncc2cccc(S(=O)(=O)N3CCCN(C(=O)CN)C[C@H]3C)c12 | 90 | 85 | 86 | 95 | 88 | 86 | 64 | 69 | 21 | 76
COc1cc2ncnc(Nc3ccc(O)c(Br)c3)c2cc1OC | 89 | 77 | 98 | 98 | 123 | 104 | 8 | 14 | 1 | 19
NC(=O)c1ccc2[nH]c(-c3ccc(Oc4ccc(Cl)cc4)cc3)nc2c1 | 97 | 92 | 99 | 113 | 110 | 103 | 123 | 77 | 61 | 75
CCC(=O)Nc1ccc2ncnc(Nc3cccc(Br)c3)c2c1 | 99 | 86 | 97 | 98 | 107 | 93 | 36 | 70 | 36 | 81
N#Cc1cnc2cnc(NCc3cccnc3)cc2c1Nc1ccc(F)c(Cl)c1 | 65 | 18 | 11 | 5 | 2 | 2 | 63 | 3 | 1 | 90
CC(=O)c1ccc(N2CCOCC2)cc1O | 100 | 90 | 97 | 91 | 95 | 107 | 88 | 94 | 73 | 80
O=C1NC(=O)/C(=C\c2ccc3nccnc3c2)S1 | 95 | 86 | 86 | 99 | 92 | 94 | 11 | 84 | 66 | 49
c1ccc2c(-c3ccncc3)c[nH]c2c1 | 93 | 80 | 97 | 103 | 106 | 103 | 20 | 80 | 49 | 76
O=Nc1c(-c2c(O)[nH]c3ccccc23)[nH]c2ccccc12 | 55 | 14 | 64 | 33 | 63 | 37 | 76 | 34 | 4 | 52
COc1ccc(CNc2nc(N(CCO)CCO)nc3c2ncn3C(C)C)cc1 | 89 | 56 | 95 | 66 | 87 | 63 | 129 | 70 | 51 | 80
CCN(CC)CCCCN1c2ccccc2Oc2ccc(Cl)cc21 | 107 | 97 | 100 | 90 | 104 | 109 | 13 | 113 | 81 | 92
O=[N+]([O-])c1ccc(-c2nc(-c3ccc(F)cc3)c(-c3ccncc3)[nH]2)cc1 | 108 | 98 | 94 | 96 | 102 | 105 | 119 | 50 | 11 | 83
